Data taken from PubChem BioAssay (EPA / NIEHS).
Records with an inconclusive call do not appear. Activity calls are given as the source filed them. The calls were made as follows: active = hit-call score of the fitted dose curve at least 0.9, where 1 is the maximum; inconclusive = response in the unintended direction; inactive = score below 0.9.

Test: ACEA_ER_AUC_viability: ACEA Biosciences xCELLigence Real-Time Cell Analysis on Estrogen Receptor Agonism for Viability (AID 2283782);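 also: hit means loss of impedance signal meaning reduced cell growth or viability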
In short: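 Continuous-exposure impedance cell analysis uses T-47D cells in charcoal-stripped serum, eight 1:4 dilutions topping at 100 uM final, biological duplicate. Area under the growth curve at 80 h is fitted against DMSO baseline.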
With CCCCC/C=C/C=C/C=O the AC50 was 81.1 µM (active).
For CCC(C)(O)CCC=C(C)C (centres undefined), the AC50 was 79.1 µM (active).
In the case of CC(C)c1ccc(C(C)C)cc1, the outcome is reported as “inactive”.
In the case of CC(CN1c2ccccc2Sc2ccccc21)N(C)C (centres undefined), the AC50 is reported as 17.2 µM (active).
In the case of CC1CCC(C(C)(C)O)CC1 (centres undefined), the outcome is reported as “inactive”.
With O=C=NC1CCC(CC2CCC(N=C=O)CC2)CC1 (centres undefined) the AC50 was 28.5 µM (active).
With Nc1ccc(F)c([N+](=O)[O-])c1 the AC50 was 26.5 µM (active).
For CCC(=O)OCc1ccccc1, the outcome was “inactive”.
For O=[N+]([O-])c1cc(C(F)(F)F)ccc1Cl, the AC50 was 49.8 µM (active).
For CC(=O)OCCC(C)CC(C)(C)C (centres undefined), the outcome was “inactive”.
For Nc1ccc(S(=O)(=O)O)c(N)c1, the outcome was “inactive”.
For NC(=O)c1ccccc1Cl, the AC50 was 27.1 µM (active).
In the case of CCCCCCCCC=O, the outcome is reported as “inactive”.
For O=C(O)CCSCCC(=O)O, the outcome was “inactive”.
In the case of CCCCCCCCCCN, the AC50 is reported as 45.2 µM (active).
With CC(CC(C)(C)C)CC(C)(C)CC(C)(C)C (centres undefined) the outcome was “inactive”.
With C=C(C)C1CCC(C)CC1O (centres undefined) the AC50 was 50 µM (active).
With CCCCCCCCCCCCCC(=O)O the outcome was “inactive”.
For CC(CCO)CCc1ccccc1 (centres undefined), the AC50 was 50 µM (active).
With C=CC(C)(CCC=C(C)C)OC=O (centres undefined) the outcome was “inactive”.
In the case of O=C(O)Cc1cccc2ccccc12, the outcome is reported as “inactive”.
In the case of CC(=O)[O][Al][O]C(C)=O, the AC50 is reported as 9.92 µM (active).
With Nc1ccc(S(N)(=O)=O)cc1 the outcome was “inactive”.
For CC(=O)Nc1ccc(C)cc1C, the outcome was “inactive”.
With OCCOCCOCCOCCO the outcome was “inactive”.
With Fc1c(F)c(F)c(Br)c(F)c1F the outcome was “inactive”.
For O=C(O)CCCCCCCCCCC(=O)O, the AC50 was 37.7 µM (active).
With CC(C)c1cccc(O)c1 the outcome was “inactive”.
In the case of CCCCCNCCCCC, the outcome is reported as “inactive”.
For C=C[Si](OCC)(OCC)OCC, the outcome was “inactive”.
For O=C(O)c1ccc(C(=O)O)cc1, the outcome was “inactive”.
For CC1=CCC2C(C1)C2(C)C (centres undefined), the outcome was “inactive”.
With O=C1CCc2ccccc2O1 the AC50 was 38 µM (active).
In the case of CCCCO, the AC50 is reported as 35.2 µM (active).
